Assay outcomes: PubChem BioAssay, National Center for Advancing Translational Sciences (NCATS)
This is a sample that favours compounds with a hit; in the whole collection about 3.3% have one here.
PNC assembly inh: inhibitors of perinucleolar compartment assembly; PC3M PTB-GFP, PNC prevalence imaging, 16 h; stronger effect = lower value; activity change (PNC), negative = inhibition, % at 10 µM; hit rate 3.1% among 140,000; AID 2417;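 active means readout at or below -70, meaning at least 70% loss of cells showing the perinucleolar compartment, a nuclear body marking cancer cells; inconclusive means readout between -30 and a set limit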;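 further: plate controls were DMSO wells for no effect and camptothecin positive control wells for full effect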
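Compounds are pinned in duplicate onto adhered PC3M cells stably expressing GFP-tagged PTB and incubated 16 h at 37 C. Cells are then fixed, nuclei stained with Hoechst, and PNC-positive cells counted.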
12-hLO inh: 12-hLO (ALOX12) enzyme inhibition. Potency, µM (titrated, usually from 57.1 µM), without a hit: top-dose activity change, negative = inhibition, usual class: inhibitors. AID 1452. purified 12-hLO, xylenol orange hydroperoxide absorbance. hit rate 0.12% among 150,000. P18054; further: potency means the concentration at half of the fitted maximal effect; on the % scale 0 is the no-effect control and ±100 the full control effect; nearly all actives have a fitted effect of over 55% in size
Target sequence (P18054 whole entry, looked up): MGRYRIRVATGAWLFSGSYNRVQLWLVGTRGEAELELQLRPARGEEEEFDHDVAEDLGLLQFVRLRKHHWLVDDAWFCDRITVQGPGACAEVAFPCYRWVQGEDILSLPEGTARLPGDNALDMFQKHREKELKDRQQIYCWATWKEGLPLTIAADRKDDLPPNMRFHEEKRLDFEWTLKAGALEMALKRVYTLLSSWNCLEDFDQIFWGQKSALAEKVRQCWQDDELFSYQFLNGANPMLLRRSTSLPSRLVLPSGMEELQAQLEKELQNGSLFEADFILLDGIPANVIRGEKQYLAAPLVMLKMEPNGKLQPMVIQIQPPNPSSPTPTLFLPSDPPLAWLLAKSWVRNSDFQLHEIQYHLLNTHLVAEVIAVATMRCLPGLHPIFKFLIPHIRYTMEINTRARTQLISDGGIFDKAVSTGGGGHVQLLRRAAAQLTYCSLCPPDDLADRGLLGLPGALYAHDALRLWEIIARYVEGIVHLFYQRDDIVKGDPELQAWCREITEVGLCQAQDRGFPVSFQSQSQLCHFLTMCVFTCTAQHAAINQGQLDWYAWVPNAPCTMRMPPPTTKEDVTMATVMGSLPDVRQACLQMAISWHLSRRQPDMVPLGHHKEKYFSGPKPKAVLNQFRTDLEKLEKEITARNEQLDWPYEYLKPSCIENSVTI
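Purified human 12hLO (150 nM), preincubated 15 min with compound, then 40 uM arachidonic acid for 30 min, room temperature, Hepes pH 7.0 with 0.01% Triton X-100. Hydroperoxide detected by ferrous iron/xylenol orange; 573/405 nm absorbance ratio gives reaction progress.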
NPSR antagonist: neuropeptide S receptor (human) antagonism, cAMP. hit rate 1% among 220,000. CHO-NPSR cells, cAMP TR-FRET, antagonist mode. Potency, µM (top dose mostly 38.3 µM), for inactives: top-dose activity change, negative = inhibition, actives largely listed as inhibitors; further: potency means the concentration at half of the fitted maximal effect; on the % scale 0 is the no-effect control and ±100 the full control effect; nearly all actives have a fitted effect of over 50% in size
HttQ103 aggreg: inhibitors of mutant huntingtin aggregate formation in PC12 cells | PC12 HttQ103-GFP aggregates, Acumen cytometry, 40 h | AID 1688 | Potency, µM (titrated, usually from 46.1 µM), inactives show at the highest dose activity change, negative = inhibition, usual class: inhibitors | hit rate 1.1% among 220,000; further: potency means the concentration at half of the fitted maximal effect; on the % scale 0 is the no-effect control and ±100 the full control effect; nearly all actives have a fitted effect of over 60% in size
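PC12 cells with ecdysone-inducible HTT exon1 Q103-GFP, induced by 100 nM tebufenozide, given compounds in a concentration series. GFP aggregates (1–25 um, 6 SD above background) counted in lysates by laser-scanning cytometry, 488 nm excitation.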
HTT ATP protect: cytoprotection in Huntington HTT-Q103 PC12 cell model; PC12 HTT-Q103 induced, cytoprotection, ATP luminescence, 40 h; Potency, µM (titrated, usually from 56.4 µM), for the others: cytoprotection (ATP increase), hits mostly activators; hit rate 0.14% among 230,000; AID 1471; further: potency means the concentration at half of the fitted maximal effect; % of control where 0% means no effect; nearly all actives have a fitted effect of over 45% in size
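Rat PC12, Q103 Htt exon1-GFP fusion, ecdysone promoter; tebufenozide inducer 100 nM final; compound titration; qHTS, 1500 cells/well; ATPlite luminescent read.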
IMPase cell inh: IMPase inhibition in cells; P97697; CHO-M1 cells, IP1 accumulation, HTRF TR-FRET ratio; inhibition (IP1 accumulation), % at 46.1 µM; 120,000 tested, under 10 active; active means well fitted curve in the direction sought with a large enough effect in the signal ratio, not every such curve was filed as active; inconclusive means small, poorly fitted or top-dose-only effect, or a change in a side signal; inactive means no such curve, though single readings can be large or run the other way; the % refers to the signal ratio;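 further: cells stimulated with carbachol in lithium chloride buffer; plate controls were DMSO basal wells for no effect and reference inhibitor wells for full effect; higher means more IMPase inhibition seen as more IP1 and lower FRET ratio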
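In this qHTS, compounds (final up to 46 uM) act on CHO-M1 cells that are then activated through the M1 receptor with carbachol, in pH 7.4 buffer containing 50 mM LiCl, for 30 min. IP1 accumulation is quantified by the IP-One immunoassay.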
Active calls of the source: *; ? = inconclusive; . = not tested or not shown; ! = repeats disagree; [ ] = remark or other dose. Unless noted, the call rests on the fitted dose curve; in most records, active means well fitted curve in the direction sought with a large enough effect; inconclusive means small, poorly fitted or top-dose-only effect, or another doubt; inactive means no such curve, though single readings can be large; an effect the other way counts as inactive or inconclusive.

SMILES	PNC assembly inh	12-hLO inh	NPSR antagonist	HttQ103 aggreg	HTT ATP protect	IMPase cell inh
N#C/C(=C(/O)c1ccc(-c2cccc([N+](=O)[O-])c2)o1)c1nc2ccccc2s1	.	.	10%	11µM*	-136%	.
CCSc1oc(-c2cccs2)nc1S(=O)(=O)c1ccccc1	-23	-3%	?	13µM*	-7%[10 µM]	-6
O=C(COC(=O)Cc1ccsc1)Nc1ccc(Cl)c(S(=O)(=O)N2CCOCC2)c1	-87*	-2%	13%	1%	.	.
O=c1[nH]ncn1-c1cccc(C(F)(F)F)c1	-106*	7%	2%[46.1 µM]	?	19%[10 µM]	-1
O=C(CSCc1ccccc1)N1CCN(C(=O)c2ccco2)CC1	-100*	4%	-6%[46.1 µM]	9%	1%	1
CCCc1ccc(Oc2cn[nH]c2-c2ccc(O)c(C)c2O)cc1	0	-24%	10µM*	?	14%[10 µM]	9
C/C=C/c1ccc(OCCCN2C(=O)NC(C)(C)C2=O)c(OC)c1	-125*	-4%	-4%[46.1 µM]	-2%[9.22 µM]	-19%	6
Cc1cc(NCCCO)n2nc(-c3cccs3)cc2n1	.	.	-24%	-9%[9.22 µM]	-16%[10 µM]	.
COC(=O)C1=C(N)Oc2cc(C)n(Cc3cccnc3)c(=O)c2C1c1ccc(OC)c(OC)c1OC (stereo not drawn)	?	-3%	-21%[46.1 µM]	20%	-4%[10 µM]	-4[1.84 µM]
NC(=S)N/N=C\c1c[nH]c2ccccc12	.	4%[11.4 µM]	.	.	-11%[10 µM]	.
CN(CCCCCNC(=O)/C=N/O)Cc1ccccc1	?	-2%	5%[46.1 µM]	-3%	7%[10 µM]	1
Cc1cc(NC(=S)N(CCCN2CCOCC2)Cc2ccco2)ccc1Cl	-118*	5%	-7%	15%	.	.
Fc1ccc(COc2ccccc2CNCc2ccncc2)cc1	?	3%	23%	10%	3%[10 µM]	.
O=c1c2ccccc2c(-c2cccc(C(F)(F)F)c2)nn1-c1ccccc1	.	.	?	-17%[9.22 µM]	-15%[10 µM]	.
c1ccc(-c2nnc3ccc(N4CCCC4)nn23)cc1	-7	0%	-18%[46.1 µM]	-19%	-1%[10 µM]	5
Cc1nc(NCCCO)c(C#N)c2c1COC(C)(C)C2	-122*	-9%	2%[46.1 µM]	2%	-6%	6
c1ccc2c(c1)[nH]c1c(N3CCCC3)ncnc12	45	12%	-11%[46.1 µM]	-32%	-5%	12
N[C@H](Cc1ccc(F)cc1)C(=O)O	.	-2%	.	.	17%[1.9 µM]	0
Cc1c(C(=O)Nc2ccccc2)oc2c1C(=O)CC(C)(C)C2	?	0%	-9%[46.1 µM]	10µM*	6%	7
COC(=O)CCc1c(C)nc(N)[nH]c1=O	-112*	8%	-1%[46.1 µM]	23%	-6%	-1
O=C(Oc1ccccc1)N1CCC2(CC1)CN(c1ncccn1)C2	.	0%	.	.	-11%	.
CO[C@H]1OC2O[C@@]3(C)CC[C@H]4[C@H](C)CC[C@@H]([C@H]1C)[C@@]24OO3 (stereo partly drawn)	.	.	.	-29%	-52%	.
O=C(NC(=S)Nc1ccc(NC(=O)c2ccco2)cc1)c1ccccc1	-88*	1%	13%	1%	-11%[10 µM]	.
ClC/C=C/CCl	.	-2%	.	.	-1%	.
CCN(CC)c1ccc(/C=N/N=C(N)N)c(O)c1	.	.	-6%	0.71µM*	-73%[10 µM]	.
SMILES	PNC assembly inh	12-hLO inh	NPSR antagonist	HttQ103 aggreg	HTT ATP protect	IMPase cell inh
CC1=C(C(=O)Nc2ccc(Cl)cc2)C2(CCCCC2)C(C(N)=O)C(=S)N1 (stereo not drawn)	?	-26%	-4%	-4%	8%[1.9 µM]	-9
CCOC(=O)c1c(NC(=O)CSc2nnc(CNc3ccc(Cl)cc3)o2)sc(C)c1C	-107*	1%	-31%	-13%	24%[10 µM]	-1
CCCCCCNC(=O)n1cc(F)c(=O)[nH]c1=O	.	-4%	.	-8%	-121%	.
Cc1cccc(NC(=S)NCc2ccc(F)cc2)c1	-9	-29%	-13%	16%	.	.
Cc1cn(C2CCC(CO)O2)c(=O)[nH]c1=O (stereo not drawn)	.	2%	.	.	.	.
OCCN1CCN(c2ncnc3ccc(Br)cc23)CC1	17	6%	-9%[46.1 µM]	4.5µM*	13%	3
